IEC-6 cytotox = kills IEC-6 intestinal cells in KLF5 counter-screen; inhibition, % at 5 µM; IEC-6 cytotoxicity, luminescence viability; actives 0.78% (n = 290,000)
BaF3 tox = counter-screen for JAK2V617F inhibitors: parental Ba/F3 viability inhibitors; AID 1486; actives 1.1% (n = 220,000); CellTiter-Glo ATP luminescence; inhibition, % at 5.6 µM;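 active = inhibition above a per-campaign cutoff, the mean inhibition of all tested compounds plus 3 SD, cut at about 27% in these data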
Ba/F3 V617F tox = loss of viability in JAK2V617F-driven Ba/F3 cells | Ba/F3 EpoR-JAK2V617F viability, ATP luminescence | inhibition, % at 5.6 µM | actives 1.1% (n = 220,000);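 active = inhibition above the campaign mean plus 3 SD over all tested compounds, cut at about 24% in these data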;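 note: cytokine-independent growth of Ba/F3 cells driven by EpoR plus mutant JAK2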
KLF5 inh = inhibitors of KLF5 expression. DLD-1 KLF5 promoter-luciferase reporter, luminescence. inhibition, % at 5 µM. actives 0.23% (n = 290,000). AID 1700;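 active = inhibition above a per-plate limit of that plate's mean compound inhibition plus 3 SD, cut at about 60% in these data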;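 note: higher means less KLF5 promoter-driven luciferase light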
APP 5UTR inh = APP translation inhibition | SH-SY5Y APP 5'UTR-luciferase reporter, luminescence | inhibition, % at 2 µM | actives 0.82% (n = 190,000) | AID 1285;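 active = inhibition above a set limit, derived from the sample mean plus 3 SD, cut at about 45% in these data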
aSyn UTR inh = MLPCN primary screen, SNCA 5' untranslated region | alpha-synuclein 5'UTR reporter, inhibitor activity | inhibition, % (tested at 7.5 µM) | actives 0.82% (n = 300,000); in the data active = inhibition above about 60%;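 note: H4 neuroglioblastoma cells stably carrying SNCA 5'UTR luciferase fusion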
IEC-6 cytotox cf = IEC-6 cytotoxicity, confirmation assay; shares compounds with IEC-6 cytotox; IEC-6 rat intestinal epithelial viability, luminescence; inhibition, % at 5 µM; actives 63% (n = 1,900); AID 1907
Numbers stand for hits; 0 = inactive; - = no result shown. In the library only some 2.2% were active in any assay of this set; here they are far more common. Cut-off read from the data, not from the text of the source, unless noted: active = inhibition above about 22%; inactive = the rest.

SMILES | IEC-6 cytotox | BaF3 tox | Ba/F3 V617F tox | KLF5 inh | APP 5UTR inh | aSyn UTR inh | IEC-6 cytotox cf
Cc1cc(NC(=O)CNCC(c2ccccc2)N(C)C)c([N+](=O)[O-])cc1C (centres undefined) | 0 | - | - | 0 | - | 0 | -
CC1=[N+](C)c2c(ccc3cccnc23)C1(C)C | 26 | 63 | 72 | 0 | 0 | - | 33
O=C(CSc1nnnn1C1CC2CCC1C2)Nc1ccnc2ccccc12 (centres undefined) | 35.9 | 63.0 | 68.3 | 0 | 0 | - | 0
Cc1nc2scc(C)n2c(=O)c1S(=O)(=O)N1CCN(c2ccc([N+](=O)[O-])cc2)CC1 | 0 | - | - | 0 | - | 0 | -
Cc1cccc(NC(=O)Nc2ccc3c(c2)CCC3)c1 | 89.8 | - | - | 0 | - | 0 | 0
CC(=O)Nc1ccc(S(=O)(=O)NCC(=O)OCC(=O)NCc2ccco2)cc1 | - | - | - | - | - | 0 | -
CCOc1cc(/C=N/NC(=O)CNc2cccc(C)c2)ccc1OC(=O)c1ccccc1 | 0 | 0 | 0 | 0 | 0 | 0 | -
CCOc1ccc(N(Cc2cc3ccc(C)cc3[nH]c2=O)S(=O)(=O)c2ccccc2)cc1 | 22 | - | - | 0 | - | 0 | 0
COc1ccc(COc2cc(-c3cccc(OC)c3)nc3ccc(NC(=O)c4ccccc4)cc23)cc1 | 0 | 0 | 0 | 0 | 0 | 0 | -
Cc1cccc(C)c1NC(=O)C1CCN(S(C)(=O)=O)CC1 | 0 | - | - | 0 | - | 0 | -
CC(=O)NC1=C(Nc2ccc(N(C)C)cc2)C(=O)c2ccccc2C1=O | 67 | - | - | 0 | - | 0 | 41
O=C(Nc1ccc(Cl)cc1)Nc1ccon1 | 29 | - | - | 0 | - | 0 | 0
COc1ccc(C(=O)Oc2c(CN3CCOCC3)cc(Cl)c3cccnc23)cc1 | 0 | 0 | 0 | 0 | 0 | 0 | -
Cc1ccc(CN2CC(C(=O)N3CC=C(c4ccccc4)CC3)CC2=O)cc1 (centres undefined) | 0 | - | - | 0 | - | 0 | -
COc1ccc(S(=O)(=O)N2CCCC2CNC(=O)C(=O)Nc2ccc(C)cc2)cc1 (centres undefined) | - | - | - | - | - | 0 | -
CC(C)Cn1c(C(C)C)nc([N+](=O)[O-])c1S(=O)(=O)c1ccc(F)cc1 | 0 | 0 | 0 | 0 | 0 | 0 | -
Cc1cccc(N2CCN(C(=O)c3ccncc3)CC2)c1C | 0 | 0 | 0 | 0 | 0 | 0 | -
O=[N+]([O-])c1c(Nc2ccccc2O)cc(Cl)c2nonc12 | 96.2 | - | - | 0 | - | 0 | 42.7
COc1ccc(CNC(=O)C(NC(C)=O)C(=O)Nc2ccc(C(C)C)cc2)cc1 (centres undefined) | 0 | 0 | 0 | 0 | 0 | 0 | -
Cc1ccc(-c2nc(C(Cl)Cl)c3ccccc3n2)cc1 | 87 | 0 | 0 | 0 | - | 93 | 99
Cc1occc1C(=O)N/N=C/c1c(O)ccc2ccccc12 | 0 | - | - | 0 | - | 0 | -
Cc1csc2ncnc(NC3CCN(Cc4ccccc4)CC3)c12 | 22.9 | 60.7 | 54.9 | 0 | - | 0 | 0
Nc1ccn([C@@H]2O[C@H](CO)[C@@H](O)[C@@H]2O)c(=O)n1 | 90 | 80 | 74 | 0 | 83 | 81 | 76
O=S(=O)(Nc1cccc2cccnc12)c1ccc(S(=O)(=O)N2CCCC2)cc1 | 32 | 0 | 0 | 0 | 0 | 0 | 35
O=C(NCCc1ccccc1)C1(S(=O)(=O)c2ccc(Cl)cc2)CC1 | 0 | - | - | 0 | - | 0 | -
SMILES | IEC-6 cytotox | BaF3 tox | Ba/F3 V617F tox | KLF5 inh | APP 5UTR inh | aSyn UTR inh | IEC-6 cytotox cf
O=C(Nc1ccncc1)c1cccc(S(=O)(=O)N2CCCC2)c1 | 0 | - | - | 0 | - | 0 | -
CCOc1ccc(S(=O)(=O)N(CC)CC(=O)N2CCOCC2)cc1C | 0 | - | - | 0 | - | 0 | -
Cc1cccc(N2CCN(C(=O)c3cc(S(=O)(=O)N4CCCC4)cn3C)CC2)c1C | 52 | - | - | 0 | - | 0 | 0
COc1cc(C(=S)N2CCN(c3cccc(Cl)c3)CC2)ccc1O | 27.7 | 0 | 0 | 0 | 0 | 0 | 0
CC(=O)c1c(C)[nH]c(C(=O)NC2CCSc3ccccc32)c1C (centres undefined) | 0 | - | - | 0 | - | 0 | -
Cc1ccc(Cl)cc1NC(=S)N/N=C/c1cccc2ccccc12 | 79 | 76 | 78 | 0 | - | 0 | 67
Nc1cc2nn(-c3ccccc3)nc2cc1Cl | 101.5 | 0 | 0 | 0 | 0 | 0 | 45.8
COc1ccccc1N1CCN(c2ccnc3cc(Cl)ccc23)CC1 | 65 | - | - | 0 | - | 87 | 53
COc1cc(NC(=O)CSCC(=O)Nc2cc(OC)cc(OC)c2)cc(OC)c1 | 0 | 0 | 0 | 0 | - | 0 | -
Cc1ccc(-n2nnnc2-c2cccc(C)c2)cc1 | 0 | 0 | 0 | 0 | 0 | 0 | -
COc1ccc(/C=N/OC(=O)c2ccc(Cl)cc2)c(Cl)c1OC | 0 | 0 | 0 | 0 | - | 0 | -
NS(=O)(=O)c1ccc(CNC(=O)c2cc(=O)c3cc(Cl)ccc3o2)cc1 | 101 | - | - | 0 | - | 0 | 0
CCCOc1ccc(C(=O)C(c2ccccc2)N2CCOCC2)cc1 (centres undefined) | 0 | 0 | 0 | 0 | 0 | 0 | -
Cc1[nH]n(-c2ccc(Br)cc2)c(=O)c1/C=N/NC(=O)c1ccccc1 | 65 | - | - | 0 | - | 0 | 60
Nc1ccc(N=Nc2ccccc2)c2cccnc12 | 33 | - | - | 0 | - | 0 | 34
CC(C)(CO)NC(=O)Nc1ccc(Cl)c(Cl)c1 | 0 | 0 | 0 | 0 | 0 | 0 | -
CC(C)C(=O)N1CCN(c2ccc(NC(=O)c3ccc([N+](=O)[O-])o3)cc2)CC1 | 23.9 | 33.1 | 67.4 | 0 | 57.3 | 0 | 0
N=c1ccn2c(n1)O[C@H]1[C@H](O)[C@@H](CO)O[C@H]12 | 92 | - | - | 0 | - | 0 | 74
Cc1ccc(NC(=O)c2nc(S(=O)(=O)Cc3ccccc3C)ncc2Cl)cc1C | 31.2 | - | - | 0 | - | 0 | 0
Cc1cc(-n2c(C)cc(C(=O)CSc3nncn3C(C)C)c2C)no1 | - | - | - | - | - | 0 | -
CN1/C(=C\C(=O)C(F)F)C(C)(C)c2ccccc21 | 0 | 0 | 0 | 0 | 0 | 0 | -
CCCC(=O)NC(c1ccccc1)c1c(O)ccc2ccccc12 (centres undefined) | 0 | - | - | 0 | - | 0 | -
COc1cc(C(=O)Nc2ccc3ccccc3c2)cc(OC)c1OC | 78 | - | - | 0 | - | 88 | 59
Cc1cc(NC(c2ccc(Cl)cc2)c2ccc3cccnc3c2O)no1 (centres undefined) | 39 | 55 | 0 | 0 | 79 | 85 | 72
CCC1=Nc2cc(C(=O)NCc3cccnc3)ccc2Sc2ccc(C)cc21 | 67 | 44 | 72 | 0 | - | 0 | 56
SMILES | IEC-6 cytotox | BaF3 tox | Ba/F3 V617F tox | KLF5 inh | APP 5UTR inh | aSyn UTR inh | IEC-6 cytotox cf
Cc1csc2sc(-c3ccnc(SCC(=O)NCc4ccccc4)n3)c(C)c12 | 74 | 60 | 81 | 0 | - | 0 | 65
CC(C)OC(=O)c1cc2c(ccn2C)n1CC(=O)N1CCC(Cc2ccccc2)CC1 | 40 | 0 | 0 | 0 | 0 | 0 | 0
CCN(CC)C(=S)Nc1ccc(OC)cc1 | 0 | 0 | 0 | 0 | 0 | 0 | -
O=C(Nc1ccccc1N1CCN(C(=O)c2ccc(Cl)cc2)CC1)c1ccc([N+](=O)[O-])o1 | 33.4 | - | - | 0 | - | 0 | 0
COc1ccc(OC)c(-c2csc(NC(=O)C3=COCCO3)n2)c1 | - | - | - | - | - | 0 | -
CCOC(=O)C(NC(=O)Nc1ccc(Cl)cn1)(Oc1ccc(F)cc1)C(F)(F)F (centres undefined) | 24.9 | 0 | 0 | 0 | 0 | 0 | 0
CCc1ccc(OC)c(S(=O)(=O)Nc2ccc(Cc3ccncc3)cc2)c1 | 25 | - | - | 0 | - | 0 | 0

Assay outcomes as filed in PubChem BioAssay.
